Drawing on paper PMC11102866, “Nucleosome-bound NR5A2 structure reveals pioneer factor mechanism by DNA minor groove anchor competition”, this text covers binding signal for 15 molecules.

The target of assay [1] is NR5A2 wild type;histone octamer (Homo sapiens;, UniProt O00482;C0HKE1;Q6ZWY9;P84244;P62806 1-541;2-130;2-126;2-136;2-103, |). Nature of the assay: SeEN-seq (EMSA of nucleosome library followed by sequencing); 0.8 uM human NR5A2; 20 mM Tris-HCl pH 7.5, 120 mM NaCl, 1 mM MgCl2, 10 uM ZnCl2, 1 mM DTT, 100 ug/ml BSA, room temperature, 30 min; 0.1 uM nucleosome library; high values mean tight binding.

Assay [2] concerns the target mouse Nr5a2 wild type;histone octamer (Mus musculus;, UniProt P45448;C0HKE1;Q6ZWY9;P84244;P62806 1-560;2-130;2-126;2-136;2-103, |). Nature of the assay: SeEN-seq (EMSA of nucleosome library followed by sequencing); 1.2 uM mouse Nr5a2; 20 mM Tris-HCl pH 7.5, 120 mM NaCl, 1 mM MgCl2, 10 uM ZnCl2, 1 mM DTT, 100 ug/ml BSA, room temperature, 30 min; 0.1 uM nucleosome library; high values mean tight binding.

B1: 1 (nucleosome)
DNA 1: ATCTCAAGGCCACCCGGTGCCGAGGCCGCTCAATTGGTCGTAGACAGCTCTAGCACCGCTTAAACGCACGTACGCGCTGTCCCCCGCGTTTTAACCGCCAAGGGGATTACTCCCTAGTCTCCAGGCACGTGTCAGATATATACATCCTGTGAT
DNA 2: ATCACAGGATGTATATATCTGACACGTGCCTGGAGACTAGGGAGTAATCCCCTTGGCGGTTAAAACGCGGGGGACAGCGCGTACGTGCGTTTAAGCGGTGCTAGAGCTGTCTACGACCAATTGAGCGGCCTCGGCACCGGGTGGCCTTGAGAT
modifications: reconstituted with mouse histones H2A, H2B, H3.3 and H4
On to B1, for which the binding signal is 6.41 log2 enrichment (bound/unbound, relative to Widom 601) in assay [1] and 5.85 log2 enrichment (bound/unbound, relative to Widom 601) in assay [2].

B2: 2 (nucleosome)
DNA 1: ATCCTCAAGGCCACCGGTGCCGAGGCCGCTCAATTGGTCGTAGACAGCTCTAGCACCGCTTAAACGCACGTACGCGCTGTCCCCCGCGTTTTAACCGCCAAGGGGATTACTCCCTAGTCTCCAGGCACGTGTCAGATATATACATCCTGTGAT
DNA 2: ATCACAGGATGTATATATCTGACACGTGCCTGGAGACTAGGGAGTAATCCCCTTGGCGGTTAAAACGCGGGGGACAGCGCGTACGTGCGTTTAAGCGGTGCTAGAGCTGTCTACGACCAATTGAGCGGCCTCGGCACCGGTGGCCTTGAGGAT
modifications: reconstituted with mouse histones H2A, H2B, H3.3 and H4
For the molecule B2, the binding signal in assay [1] was 6.87 log2 enrichment (bound/unbound, relative to Widom 601); in assay [2] it was 5.51 log2 enrichment (bound/unbound, relative to Widom 601).

B3: 12 (nucleosome)
DNA 1: ATCCTGGAGAATCCTCAAGGCCAGGCCGCTCAATTGGTCGTAGACAGCTCTAGCACCGCTTAAACGCACGTACGCGCTGTCCCCCGCGTTTTAACCGCCAAGGGGATTACTCCCTAGTCTCCAGGCACGTGTCAGATATATACATCCTGTGAT
DNA 2: ATCACAGGATGTATATATCTGACACGTGCCTGGAGACTAGGGAGTAATCCCCTTGGCGGTTAAAACGCGGGGGACAGCGCGTACGTGCGTTTAAGCGGTGCTAGAGCTGTCTACGACCAATTGAGCGGCCTGGCCTTGAGGATTCTCCAGGAT
modifications: reconstituted with mouse histones H2A, H2B, H3.3 and H4
With B3, the binding signal in assay [1] is 4.6 log2 enrichment (bound/unbound, relative to Widom 601); in assay [2] it was 4.25 log2 enrichment (bound/unbound, relative to Widom 601).

B4: 13 (nucleosome)
DNA 1: ATCCTGGAGAATCCCTCAAGGCCAGCCGCTCAATTGGTCGTAGACAGCTCTAGCACCGCTTAAACGCACGTACGCGCTGTCCCCCGCGTTTTAACCGCCAAGGGGATTACTCCCTAGTCTCCAGGCACGTGTCAGATATATACATCCTGTGAT
DNA 2: ATCACAGGATGTATATATCTGACACGTGCCTGGAGACTAGGGAGTAATCCCCTTGGCGGTTAAAACGCGGGGGACAGCGCGTACGTGCGTTTAAGCGGTGCTAGAGCTGTCTACGACCAATTGAGCGGCTGGCCTTGAGGGATTCTCCAGGAT
modifications: reconstituted with mouse histones H2A, H2B, H3.3 and H4
In the case of B4, the binding signal in assay [1] is 4.51 log2 enrichment (bound/unbound, relative to Widom 601); in assay [2], 3.55 log2 enrichment (bound/unbound, relative to Widom 601).

B5: 102 (nucleosome)
DNA 1: ATCCTGGAGAATCCCGGTGCCGAGGCCGCTCAATTGGTCGTAGACAGCTCTAGCACCGCTTAAACGCACGTACGCGCTGTCCCCCGCGTTTTAACCGCCAAGGGTCAAGGCCACTAGTCTCCAGGCACGTGTCAGATATATACATCCTGTGAT
DNA 2: ATCACAGGATGTATATATCTGACACGTGCCTGGAGACTAGTGGCCTTGACCCTTGGCGGTTAAAACGCGGGGGACAGCGCGTACGTGCGTTTAAGCGGTGCTAGAGCTGTCTACGACCAATTGAGCGGCCTCGGCACCGGGATTCTCCAGGAT
modifications: reconstituted with mouse histones H2A, H2B, H3.3 and H4
As for B5, the binding signal in assay [1] is 0.685 log2 enrichment (bound/unbound, relative to Widom 601); in assay [2], 0.658 log2 enrichment (bound/unbound, relative to Widom 601).

B6: 104 (nucleosome)
DNA 1: ATCCTGGAGAATCCCGGTGCCGAGGCCGCTCAATTGGTCGTAGACAGCTCTAGCACCGCTTAAACGCACGTACGCGCTGTCCCCCGCGTTTTAACCGCCAAGGGGATCAAGGCCAAGTCTCCAGGCACGTGTCAGATATATACATCCTGTGAT
DNA 2: ATCACAGGATGTATATATCTGACACGTGCCTGGAGACTTGGCCTTGATCCCCTTGGCGGTTAAAACGCGGGGGACAGCGCGTACGTGCGTTTAAGCGGTGCTAGAGCTGTCTACGACCAATTGAGCGGCCTCGGCACCGGGATTCTCCAGGAT
modifications: reconstituted with mouse histones H2A, H2B, H3.3 and H4
Take B6: the binding signal was 1.03 log2 enrichment (bound/unbound, relative to Widom 601) in assay [1] and 0.764 log2 enrichment (bound/unbound, relative to Widom 601) in assay [2].

B7: 105 (nucleosome)
DNA 1: ATCCTGGAGAATCCCGGTGCCGAGGCCGCTCAATTGGTCGTAGACAGCTCTAGCACCGCTTAAACGCACGTACGCGCTGTCCCCCGCGTTTTAACCGCCAAGGGGATTCAAGGCCAGTCTCCAGGCACGTGTCAGATATATACATCCTGTGAT
DNA 2: ATCACAGGATGTATATATCTGACACGTGCCTGGAGACTGGCCTTGAATCCCCTTGGCGGTTAAAACGCGGGGGACAGCGCGTACGTGCGTTTAAGCGGTGCTAGAGCTGTCTACGACCAATTGAGCGGCCTCGGCACCGGGATTCTCCAGGAT
modifications: reconstituted with mouse histones H2A, H2B, H3.3 and H4
For B7, the binding signal in assay [1] was 1.55 log2 enrichment (bound/unbound, relative to Widom 601); in assay [2], 1.09 log2 enrichment (bound/unbound, relative to Widom 601).

B8: 103 (nucleosome)
DNA 1: ATCCTGGAGAATCCCGGTGCCGAGGCCGCTCAATTGGTCGTAGACAGCTCTAGCACCGCTTAAACGCACGTACGCGCTGTCCCCCGCGTTTTAACCGCCAAGGGGTCAAGGCCATAGTCTCCAGGCACGTGTCAGATATATACATCCTGTGAT
DNA 2: ATCACAGGATGTATATATCTGACACGTGCCTGGAGACTATGGCCTTGACCCCTTGGCGGTTAAAACGCGGGGGACAGCGCGTACGTGCGTTTAAGCGGTGCTAGAGCTGTCTACGACCAATTGAGCGGCCTCGGCACCGGGATTCTCCAGGAT
modifications: reconstituted with mouse histones H2A, H2B, H3.3 and H4
B8: the binding signal is 0.782 log2 enrichment (bound/unbound, relative to Widom 601) in assay [1] and 0.764 log2 enrichment (bound/unbound, relative to Widom 601) in assay [2].

B9: 106 (nucleosome)
DNA 1: ATCCTGGAGAATCCCGGTGCCGAGGCCGCTCAATTGGTCGTAGACAGCTCTAGCACCGCTTAAACGCACGTACGCGCTGTCCCCCGCGTTTTAACCGCCAAGGGGATTTCAAGGCCATCTCCAGGCACGTGTCAGATATATACATCCTGTGAT
DNA 2: ATCACAGGATGTATATATCTGACACGTGCCTGGAGATGGCCTTGAAATCCCCTTGGCGGTTAAAACGCGGGGGACAGCGCGTACGTGCGTTTAAGCGGTGCTAGAGCTGTCTACGACCAATTGAGCGGCCTCGGCACCGGGATTCTCCAGGAT
modifications: reconstituted with mouse histones H2A, H2B, H3.3 and H4
As to B9, the binding signal in assay [1] is 1.84 log2 enrichment (bound/unbound, relative to Widom 601); in assay [2], 1.23 log2 enrichment (bound/unbound, relative to Widom 601).

B10: 107 (nucleosome)
DNA 1: ATCCTGGAGAATCCCGGTGCCGAGGCCGCTCAATTGGTCGTAGACAGCTCTAGCACCGCTTAAACGCACGTACGCGCTGTCCCCCGCGTTTTAACCGCCAAGGGGATTATCAAGGCCACTCCAGGCACGTGTCAGATATATACATCCTGTGAT
DNA 2: ATCACAGGATGTATATATCTGACACGTGCCTGGAGTGGCCTTGATAATCCCCTTGGCGGTTAAAACGCGGGGGACAGCGCGTACGTGCGTTTAAGCGGTGCTAGAGCTGTCTACGACCAATTGAGCGGCCTCGGCACCGGGATTCTCCAGGAT
modifications: reconstituted with mouse histones H2A, H2B, H3.3 and H4
As to B10, the binding signal in assay [1] is 0.733 log2 enrichment (bound/unbound, relative to Widom 601); in assay [2], 0.834 log2 enrichment (bound/unbound, relative to Widom 601).

B11: 108 (nucleosome)
DNA 1: ATCCTGGAGAATCCCGGTGCCGAGGCCGCTCAATTGGTCGTAGACAGCTCTAGCACCGCTTAAACGCACGTACGCGCTGTCCCCCGCGTTTTAACCGCCAAGGGGATTACTCAAGGCCATCCAGGCACGTGTCAGATATATACATCCTGTGAT
DNA 2: ATCACAGGATGTATATATCTGACACGTGCCTGGATGGCCTTGAGTAATCCCCTTGGCGGTTAAAACGCGGGGGACAGCGCGTACGTGCGTTTAAGCGGTGCTAGAGCTGTCTACGACCAATTGAGCGGCCTCGGCACCGGGATTCTCCAGGAT
modifications: reconstituted with mouse histones H2A, H2B, H3.3 and H4
As for B11, the binding signal in assay [1] is 0.869 log2 enrichment (bound/unbound, relative to Widom 601); in assay [2], 0.815 log2 enrichment (bound/unbound, relative to Widom 601).

B12: 111 (nucleosome)
DNA 1: ATCCTGGAGAATCCCGGTGCCGAGGCCGCTCAATTGGTCGTAGACAGCTCTAGCACCGCTTAAACGCACGTACGCGCTGTCCCCCGCGTTTTAACCGCCAAGGGGATTACTCCTCAAGGCCAAGGCACGTGTCAGATATATACATCCTGTGAT
DNA 2: ATCACAGGATGTATATATCTGACACGTGCCTTGGCCTTGAGGAGTAATCCCCTTGGCGGTTAAAACGCGGGGGACAGCGCGTACGTGCGTTTAAGCGGTGCTAGAGCTGTCTACGACCAATTGAGCGGCCTCGGCACCGGGATTCTCCAGGAT
modifications: reconstituted with mouse histones H2A, H2B, H3.3 and H4
For B12, the binding signal in assay [1] is 1.01 log2 enrichment (bound/unbound, relative to Widom 601); in assay [2], 1.02 log2 enrichment (bound/unbound, relative to Widom 601).

B13: 112 (nucleosome)
DNA 1: ATCCTGGAGAATCCCGGTGCCGAGGCCGCTCAATTGGTCGTAGACAGCTCTAGCACCGCTTAAACGCACGTACGCGCTGTCCCCCGCGTTTTAACCGCCAAGGGGATTACTCCCTCAAGGCCAGGCACGTGTCAGATATATACATCCTGTGAT
DNA 2: ATCACAGGATGTATATATCTGACACGTGCCTGGCCTTGAGGGAGTAATCCCCTTGGCGGTTAAAACGCGGGGGACAGCGCGTACGTGCGTTTAAGCGGTGCTAGAGCTGTCTACGACCAATTGAGCGGCCTCGGCACCGGGATTCTCCAGGAT
modifications: reconstituted with mouse histones H2A, H2B, H3.3 and H4
Take B13: the binding signal in assay [1] was 0.87 log2 enrichment (bound/unbound, relative to Widom 601); in assay [2], 0.753 log2 enrichment (bound/unbound, relative to Widom 601).

B14: 109 (nucleosome)
DNA 1: ATCCTGGAGAATCCCGGTGCCGAGGCCGCTCAATTGGTCGTAGACAGCTCTAGCACCGCTTAAACGCACGTACGCGCTGTCCCCCGCGTTTTAACCGCCAAGGGGATTACTTCAAGGCCACCAGGCACGTGTCAGATATATACATCCTGTGAT
DNA 2: ATCACAGGATGTATATATCTGACACGTGCCTGGTGGCCTTGAAGTAATCCCCTTGGCGGTTAAAACGCGGGGGACAGCGCGTACGTGCGTTTAAGCGGTGCTAGAGCTGTCTACGACCAATTGAGCGGCCTCGGCACCGGGATTCTCCAGGAT
modifications: reconstituted with mouse histones H2A, H2B, H3.3 and H4
For the molecule B14, the binding signal is 0.938 log2 enrichment (bound/unbound, relative to Widom 601) in assay [1] and 0.719 log2 enrichment (bound/unbound, relative to Widom 601) in assay [2].

B15: 110 (nucleosome)
DNA 1: ATCCTGGAGAATCCCGGTGCCGAGGCCGCTCAATTGGTCGTAGACAGCTCTAGCACCGCTTAAACGCACGTACGCGCTGTCCCCCGCGTTTTAACCGCCAAGGGGATTACTCTCAAGGCCACAGGCACGTGTCAGATATATACATCCTGTGAT
DNA 2: ATCACAGGATGTATATATCTGACACGTGCCTGTGGCCTTGAGAGTAATCCCCTTGGCGGTTAAAACGCGGGGGACAGCGCGTACGTGCGTTTAAGCGGTGCTAGAGCTGTCTACGACCAATTGAGCGGCCTCGGCACCGGGATTCTCCAGGAT
modifications: reconstituted with mouse histones H2A, H2B, H3.3 and H4
On to B15, for which the binding signal is 0.939 log2 enrichment (bound/unbound, relative to Widom 601) in assay [1] and 0.962 log2 enrichment (bound/unbound, relative to Widom 601) in assay [2].
